Screening data deposited in PubChem by National Center for Advancing Translational Sciences (NCATS).
Sampled rows, rich in hits. Any-hit rate of the full collection: about 1.5%.
gsp antagonist: qHTS for Antagonists of gsp, the Etiologic Mutation Responsible for Fibrous Dysplasia/McCune-Albright Syndrome: qHTS; 340,000 compounds, 0.4% hits; gsp-mutant cells, cAMP HTRF, 30 min; Potency, µM (top dose mostly 76.9 µM), without a hit: at the top dose activity change, negative = inhibition, hits mostly inhibitors; AID 624288, 2012; calls by dose curve; cell line not stated here;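 also: intracellular cAMP measured with PDE inhibitor Ro 20-1724 present during compound exposure; potency is read from the fitted curve at half-maximal effect; % is scaled to controls: 0 for no effect and ±100 for the full control effect; nearly all actives have a fitted effect of over 65% in size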
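G418-selected cells were plated in DMEM/10% FBS for 16-24 h at 37C, then treated with compounds plus the PDE inhibitor […] (300 uM solution added) for 30 min at 37C. Intracellular cAMP was measured by HTRF after 30 min lysis at room temperature.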
IL2 activator: qHTS of IL-2 Activators; activation, % (series mostly up to about 46 µM); 360,000 compounds, 0.065% hits; AID 652025, 2013; IL-2 activation reporter assay, cell-based qHTS; stimulated with anti-CD3/CD4/CD28 beads; in transgenic mouse T cells; in the data active = activation above about 50%; inconclusive = mostly about 30% to 49%; also: 0% is about no effect
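Readout: EGFP and DsRed signals by fluorescent plate cytometry. Unstimulated transgenic mouse T cells received compound 60 min before antibody-bead stimulation, then incubated 18 h at 37 degrees C.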
BRCA1 expr act: qHTS Assay to Identify Small Molecule Activators of BRCA1 Expression | MCF7-BRCA1-FFLuc reporter, luminescence, 48 h; response scale: scaled: vehicle 0%, 10 µM genistein 100% | Potency, µM (doses to about 46.1 µM), for the others: at the top dose activation, most hits filed as activators | 380,000 compounds, 1.1% hits; also: potency is read from the fitted curve at half-maximal effect; nearly all actives have a fitted effect of over 80% in size
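48 h compound treatment of MCF7-BRCA1-FFLuc cells (phenol-red free MEM, 37 °C), then 15 min with luciferase substrate and luminescence imaging.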
IDH1 R132H inh: qHTS for Inhibitors of mutant isocitrate dehydrogenase 1 (IDH1): qHTS | Potency, µM (titrated, usually from 76.6 µM), for inactives: top-dose activity change, negative = inhibition, hits mostly inhibitors | IDH1-R132H enzyme, NADPH consumption, diaphorase/resazurin fluorescence | 390,000 compounds, 0.093% hits | AID 602179, 2012 | Isocitrate dehydrogenase [NADP] cytoplasmic (Homo sapiens), O75874; also: potency is read from the fitted curve at half-maximal effect; % is scaled to controls: 0 for no effect and ±100 for the full control effect; nearly all actives have a fitted effect of over 65% in size
Target sequence (O75874 whole entry R132H, stated change not applied): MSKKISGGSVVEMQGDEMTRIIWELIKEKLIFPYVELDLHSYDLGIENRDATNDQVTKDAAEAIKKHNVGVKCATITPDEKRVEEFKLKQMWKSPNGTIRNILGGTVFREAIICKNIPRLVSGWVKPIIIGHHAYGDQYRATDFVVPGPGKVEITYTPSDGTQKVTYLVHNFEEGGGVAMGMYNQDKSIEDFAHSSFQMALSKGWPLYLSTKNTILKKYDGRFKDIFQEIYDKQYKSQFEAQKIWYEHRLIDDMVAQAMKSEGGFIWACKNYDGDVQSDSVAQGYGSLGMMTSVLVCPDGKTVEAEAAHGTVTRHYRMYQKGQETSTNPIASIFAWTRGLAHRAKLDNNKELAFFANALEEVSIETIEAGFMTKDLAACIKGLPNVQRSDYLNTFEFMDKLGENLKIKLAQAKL
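IDH1-R132H (0.5 ug/mL) preincubated 30 min with compound, then NADPH (0.016 mM) and alpha-KG (2 mM) added; 80 min at RT, pH 7.5. Remaining NADPH coupled via diaphorase/resazurin to fluorescence (540/590 nm); concentration-response curves normalized to no-enzyme control.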
gsp agonist: qHTS for Agonist of gsp, the Etiologic Mutation Responsible for Fibrous Dysplasia/McCune-Albright Syndrome: qHTS; Potency, µM (highest dose often 76.9 µM), for inactives: top-dose activation (cAMP increase), actives largely listed as activators; gsp mutant cells, cAMP HTRF, 30 min; 340,000 compounds, 0.13% hits; active = well fitted activation curve with a large enough effect; inconclusive = small, poorly fitted or top-dose-only effect, or another doubt; inactive = no such curve, though single readings can be large or run the other way; cell line not stated here;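 also: phosphodiesterase inhibitor Ro 20-1724 added with compounds to block cAMP breakdown; potency is read from the fitted curve at half-maximal effect; nearly all actives have a fitted effect of over 60% in size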
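Cells in DMEM/10% FBS with G418 were pretreated with compounds in DMSO plus […] (300 uM stock) for 30 min at 37C. cAMP was measured by HTRF (cAMP-d2 plus anti-cAMP antibody-K) after 30 min at room temperature.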
* = called active by the depositor; ? = inconclusive; nt = not tested or not shown; [ ] = another dose, or the depositor's remark. Unless noted, calls follow the shape of the dose curve; as a rule, active = well fitted curve in the direction sought with a large enough effect; inconclusive = small, poorly fitted or top-dose-only effect, or another doubt; inactive = no such curve, though single readings can be large; an effect the other way counts as inactive or inconclusive.

SMILES | gsp antagonist | IL2 activator | BRCA1 expr act | IDH1 R132H inh | gsp agonist
N/C(=N\OC(=O)c1ccccc1Cl)c1cccnc1 | ? | 0 | 18% | 4% | 0%
c1csc(CSc2nc3ccccc3s2)c1 | -9% | -2 | 7.9µM* | 3% | -7%
O=C(c1cccs1)N1N=C(c2ccc(O)cc2)CC1c1ccccc1 (configuration not stated) | ? | -3 | -33% | -2% | 11%
Cn1c2ccccc2c(=O)c2c(=O)n(-c3ccc(F)cc3)c(-c3cccs3)nc21 | -6% | -1 | 1% | -16% | -34%
CC(C)Oc1ccc(CNC(=O)c2ccc3c(c2)N(C)C(=O)C2CCCCN32)cc1 (configuration not stated) | nt | nt | nt | 2% | nt
COc1cc(OC)c(Nc2c3c(nc4nc(-c5cccs5)nn24)CCCC3)cc1Cl | nt | nt | nt | 32µM* | nt
O=C(CSc1nnc(C2CCCCC2)o1)Nc1ccccc1Cl | -12% | 0 | 10µM* | 3% | -4%[15.4 µM]
COC(=O)C1CCN(C(c2ccccc2)c2sc3nc(-c4ccco4)nn3c2O)CC1 (configuration not stated) | nt | nt | nt | -18% | nt
CC(=O)NCCNc1nc2c(-c3ccccc3)nnn2c2ccccc12 | 7% | 0 | -63% | 4% | 22µM*
COc1ccc2cc(/C=N/O)c(Cl)nc2c1 | 9% | 0 | 7.9µM* | -1% | -2%[15.4 µM]
Cn1nnc2c(N3CCN(Cc4ccccc4)CC3)ncnc21 | nt | nt | 24% | nt | nt
O=C(NC(NC(=S)Nc1c(Cl)cccc1Cl)C(Cl)(Cl)Cl)c1cccc([N+](=O)[O-])c1 (configuration not stated) | 35µM* | -1 | -94% | 8% | -12%
COc1ccccc1CC(=O)NCc1csc(-c2cccs2)n1 | 2% | 2 | 11µM* | 6% | 0%[15.4 µM]
Cc1ccc2c(c1)ncc[n+]2CC(=O)c1ccc(Cl)cc1Cl | nt | nt | -33% | nt | nt
COc1ccc(C2=NOC(Cn3nc(C(=O)NCc4ccc(C)cc4)cc3-c3ccccc3)C2)cc1 (configuration not stated) | -24% | -1 | -10% | -9% | 13%
CCc1cc(/C(Cc2ccccn2)=N\O)c(O)cc1O | 35µM* | -2 | -34% | 2% | 13%
Cc1coc2cc3oc(=O)c(CCC(=O)NC4CC4)c(C)c3cc12 | ? | -1 | ? | 2% | nt
CC1CCCCN1C(=O)CSc1nnc(-c2ccccc2F)o1 (configuration not stated) | 2% | 1 | 3.2µM* | -5% | 15%
Cc1c(C(=O)N2CCC(C)CC2)sc2ncn(CC(=O)N3CCC(C)CC3)c(=O)c12 | 6% | -3 | -13% | 0% | ?
O=c1oc(-c2cccs2)nc2sc3c(c12)CCCC3 | 1% | -1 | 13% | 5% | ?
COc1ccc(NC(=O)c2cc(C3CCCCN3S(=O)(=O)c3cccs3)on2)c(C)c1 (configuration not stated) | nt | 0 | -18% | nt | nt
COC(=O)c1ccc(N2NC(=O)/C(=C/c3cc(OC)c(O)c(OC)c3)C2=O)cc1 | -20% | 1 | -5% | 11% | ?
COc1ccc(/C=N\NC(=O)c2ccccc2Cl)cc1COc1c(F)c(F)c(F)c(F)c1F | -15% | 0 | -71% | -3% | 18%[15.4 µM]
COc1ccc(CCNc2nc(C)nc3c2oc2ccccc23)cc1OC | 40µM* | 0 | -44% | 8% | 12%
N/C(=N\OC(=O)Cc1ccc(Cl)cc1)c1ccccn1 | 11% | 1 | 10µM* | 0% | 28%
O=C(Cc1cccs1)N/N=C/C(Br)=C/c1ccccc1 | 5% | -2 | 5µM* | -2% | 19%
O=[N+]([O-])c1ccc2nc(-c3ccc(Cl)cc3)n(OCc3ccccc3)c2c1 | 1% | 1 | ? | 8% | -11%
CC(C)=CC(=O)Nc1ccc(OCc2ccccc2)cc1 | -6% | -1 | 2.8µM* | -3% | -6%[15.4 µM]
